Compound activity from PubChem BioAssay.
VDR inh = vitamin D3 receptor (human) inhibition. VDR-SRC2-3 peptide fluorescence polarization, 2 h. AID 504847. P11473. Potency, µM, for the others: max response, negative = inhibition, actives largely listed as inhibitors. 400,000 tested, 0.93% active; further: potency means the concentration at half of the fitted maximal effect; on the % scale 0 is the no-effect control and ±100 the full control effect
Target sequence (P11473 whole entry, looked up): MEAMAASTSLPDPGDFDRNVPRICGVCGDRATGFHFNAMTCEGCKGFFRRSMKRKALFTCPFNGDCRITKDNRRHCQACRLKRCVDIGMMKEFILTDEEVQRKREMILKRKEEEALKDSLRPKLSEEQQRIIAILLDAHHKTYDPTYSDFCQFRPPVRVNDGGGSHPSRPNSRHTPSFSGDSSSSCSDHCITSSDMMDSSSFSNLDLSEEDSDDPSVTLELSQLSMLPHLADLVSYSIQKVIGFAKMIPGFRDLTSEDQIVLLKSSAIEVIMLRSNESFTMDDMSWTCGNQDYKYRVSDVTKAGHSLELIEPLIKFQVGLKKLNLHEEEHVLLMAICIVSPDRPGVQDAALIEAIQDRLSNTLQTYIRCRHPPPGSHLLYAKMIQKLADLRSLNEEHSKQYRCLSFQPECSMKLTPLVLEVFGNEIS
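Signal is fluorescence polarization, reporting how far test compounds block the interaction of VDR with the SRC2-3 coregulator peptide after a 2 h room-temperature incubation.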
JMJD2E inh = JMJD2E (human) inhibition | JMJD2E catalytic domain, FDH-coupled NADH fluorescence (FDH is formaldehyde dehydrogenase) | Potency, µM (series often up to 57.1 µM), for the others: top-dose activity change, negative = inhibition, usual class: inhibitors | 230,000 tested, 1.6% active | AID 2147; active means well fitted inhibition curve with a large enough effect, not every such curve was filed as active; inconclusive means small, poorly fitted or top-dose-only effect, or another doubt; inactive means no such curve, though single readings can be large or run the other way;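 further: potency means the concentration at half of the fitted maximal effect; 0% = wells with enzyme and -100% = buffer wells without enzyme; nearly all actives have a fitted effect of over 50% in size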
HTT aggregate = inhibitors of mutant huntingtin aggregate formation in PC12 cells; PC12 HttQ103-GFP aggregates, Acumen cytometry, 40 h; Potency, µM (doses to about 46.1 µM), inactives show top-dose activity change, negative = inhibition, hits mostly inhibitors; 220,000 tested, 1.1% active; AID 1688; further: potency means the concentration at half of the fitted maximal effect; on the % scale 0 is the no-effect control and ±100 the full control effect; nearly all actives have a fitted effect of over 60% in size
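Using laser scanning cytometry, GFP-positive aggregates were counted after lysis of PC12 cells induced with 100 nM tebufenozide to express HTT exon 1 Q103–GFP. Compounds were tested in titration.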
RGS12 GoLoco inh = RGS12 GoLoco-Gai1 interaction inhibition. P63096. Gai1:RGS12 GoLoco peptide FP, rhodamine, 10 min. Potency, µM (titrated, usually from 61.6 µM), without a hit: top-dose activity, negative = inhibition, actives largely listed as inhibitors. 230,000 tested, 0.44% active. AID 880; active means well fitted inhibition curve with a large enough effect, not every such curve was filed as active; inactive means no such curve, though single readings can be large or run the other way; further: potency means the concentration at half of the fitted maximal effect; on the % scale 0 is the no-effect control and ±100 the full control effect; nearly all actives have a fitted effect of over 30% in size
FBPA coupling cs = inhibits coupling enzyme system, counter-screen for aldolase hits | activity change, negative = inhibition, % at 58.2 µM, hits read low | 290,000 tested, 0.67% active | coupling enzyme system counterscreen, AmpLite Red fluorescence; in the data active means activity change below about -30%; further: on the % scale 0 is the no-effect control and ±100 the full control effect
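Counterscreen lacking aldolase: glyceraldehyde-3-phosphate coupling-enzyme reagent preincubated 10 min at RT with compound (at 57.5 uM final), then substrate/coupling system with AmpLite Red added; fluorescence read at 525/598 nm after 20 min RT.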
HTT ATP protect = cytoprotection in Huntington HTT-Q103 PC12 cell model. PC12 HTT-Q103 induced, cytoprotection, ATP luminescence, 40 h. Potency, µM (series often up to 56.4 µM), for inactives: cytoprotection (ATP increase), actives largely listed as activators. 230,000 tested, 0.14% active. AID 1471; further: potency means the concentration at half of the fitted maximal effect; % of control where 0% means no effect; nearly all actives have a fitted effect of over 45% in size
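Readout: ATPlite luminescence (ATP level). Model: stable PC12, inducible Htt exon1 Q103-GFP. Inducer: tebufenozide, 100 nM final. Compounds: dose series. No G418 in medium.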
* = called active by the depositor; [ ] = remark or other dose. This is a sample that favours compounds with a hit; in the whole collection about 2.3% have one here. Unless noted, the call rests on the fitted dose curve; in most records, active means well fitted curve in the direction sought with a large enough effect; inconclusive means small, poorly fitted or top-dose-only effect, or another doubt; inactive means no such curve, though single readings can be large; an effect the other way counts as inactive or inconclusive.

Cc1cc(Cl)n2c(nc3cc(F)c(F)cc32)c1C#N was read as VDR inh 15.8µM*, JMJD2E inh inconclusive, HTT aggregate 2.1%[1.84 µM], RGS12 GoLoco inh 1.4%, FBPA coupling cs -0.4 and HTT ATP protect -175.9%.
`CCCCn1c(SCC(N)=O)nc2ccc(N3CCOCC3)cc2c1=O` gave VDR inh -9.8%, JMJD2E inh inconclusive, HTT aggregate 2.0%, RGS12 GoLoco inh -6.1%, FBPA coupling cs -40.3* and HTT ATP protect -17.2%.
Screening CCOC(=O)C1=C(C)N(c2ccc(C)cc2)C(=O)/C1=C\c1ccc(O)c(OC)c1 returned VDR inh inconclusive, JMJD2E inh 2.24µM*, HTT aggregate 8.7%[9.22 µM], RGS12 GoLoco inh -27.0%, FBPA coupling cs -17.0 and HTT ATP protect 7.3%[10 µM].
COc1ccccc1C(=O)NCC(=O)Nc1ccccc1 was read as VDR inh 8.6%, JMJD2E inh 3.9%, HTT aggregate 0.355µM*, RGS12 GoLoco inh -9.7%, FBPA coupling cs 1.7 and HTT ATP protect -15.6%.
`CCCN(CCC)C(=O)Cn1c(=O)n(-c2ccc(C)c(C)c2)c(=O)c2c3c(sc21)CCCCC3` gave VDR inh 3.0%.
For COc1ccc2c(c1)-c1nc(/N=C/c3c(O)ccc4ccccc34)sc1CC2 the results were VDR inh -22.9%, JMJD2E inh inconclusive, HTT aggregate -4.9%, RGS12 GoLoco inh -17.9%, FBPA coupling cs -38.3* and HTT ATP protect -7.8%[10 µM].
`C[C@@H]1CN(S(=O)C(C)(C)C)[C@@H](CCO)/C1=C\c1ccccc1` (some centres undefined) gave VDR inh 7.5%.
`OCC1O[C@H]([S-])[C@H](O)[C@@H](O)[C@@H]1O.[Au+]` (some centres undefined) gave VDR inh 2.82µM*.
For CCOc1cc(/C=C2\N=C(C)OC2=O)cc(Br)c1OCCc1ccccc1 the results were VDR inh inconclusive, JMJD2E inh -4.7%, HTT aggregate -1.2%, RGS12 GoLoco inh 8.5%, FBPA coupling cs 5.2 and HTT ATP protect -23.1%.
CCOC(=O)C(=CNc1ccc(O)c(C(=O)OC)c1)C(=O)OCC was read as VDR inh 6.0%.
Screening COC(=O)[C@@]1(Cc2ccc(OC)cc2)[C@H]2c3cc(C(=O)N4CCCC4)n(CCc4c[nH]c5ccc(OC)cc45)c3C[C@H]2CN1C(=O)c1ccccc1 returned JMJD2E inh -19.4%, RGS12 GoLoco inh 3.2%, FBPA coupling cs -1.7 and HTT ATP protect 8.5%.
For CC(C)/C=C(/C(=O)c1ccc(Cl)cc1Cl)n1cncn1 the results were VDR inh inconclusive and FBPA coupling cs 1.4.
Screening CCn1cc(/C=N/NC(=O)c2ccc(C#N)cc2F)c2ccccc21 returned VDR inh -0.6%, JMJD2E inh 3.0%, HTT aggregate 12.1%, RGS12 GoLoco inh 11.5%, FBPA coupling cs -31.8* and HTT ATP protect -14.7%.
O=C(Nc1cccn2ncnc12)C(F)(F)F was read as VDR inh 1.9%, JMJD2E inh -4.9%, HTT aggregate -2.9%, RGS12 GoLoco inh -21.3%, FBPA coupling cs -2.2 and HTT ATP protect -18.5%[10 µM].
CC(=O)N1CCc2c(sc3c2c(=O)n(-c2ccc(C)cc2)c(=O)n3Cc2c(F)cccc2Cl)C1 was read as VDR inh 3.9%.
`S=c1cnc2ccccc2[nH]1` gave VDR inh inconclusive, JMJD2E inh 11.2µM*, HTT aggregate -3.8%[9.22 µM], RGS12 GoLoco inh -20.1%, FBPA coupling cs 3.7 and HTT ATP protect -3.5%.
Cc1ccc(C(=O)N/N=C/c2ccc(-c3cccc(Cl)c3)o2)cn1 was read as VDR inh 2.0%, JMJD2E inh -17.1%, HTT aggregate 4.4%[9.22 µM], RGS12 GoLoco inh 1.0%, FBPA coupling cs -0.3 and HTT ATP protect 1.8%[10 µM].
For Cc1occc1C(=O)N1CCN(C(c2ccccc2)c2ccccc2)CC1 the results were VDR inh -5.5%, JMJD2E inh -14.1%, HTT aggregate 20µM*, RGS12 GoLoco inh -22.1%, FBPA coupling cs -3.5 and HTT ATP protect -16.8%[10 µM].
`N#C/C(=C\c1c(Oc2ccc(Br)cc2)nc2ccccn2c1=O)c1nc2ccccc2s1` gave VDR inh 39.8µM*.
For CC1CCCN(C(=O)C2CCN(S(=O)(=O)c3ccccc3)CC2)C1 (centres undefined) the results were VDR inh -12.2%.
Cc1ccccc1S(=O)(=O)O[C@@H]1NS(=O)(=O)c2ccccc21 was read as RGS12 GoLoco inh 4.7%[14.2 µM] and HTT ATP protect 10.6%[10 µM].
Screening O=C(Cn1nc(N2CCN(c3ccccc3)CC2)ccc1=O)NCc1cccc(Cl)c1 returned VDR inh 13.8%.
For Cc1ccc(C(=O)c2cncc(Br)c2)cc1 the results were VDR inh -6.9%, JMJD2E inh 1.2%, HTT aggregate 14.1µM*, RGS12 GoLoco inh 10.0%, FBPA coupling cs 1.8 and HTT ATP protect 13.2%.
Cc1ccccc1NC(=O)CCn1nc(-c2ccc(Cl)cc2)c2ccccc2c1=O was read as VDR inh -12.1%.
For CSc1nc(=S)c2[nH]c(=S)[nH]c2[nH]1 the results were VDR inh inconclusive, JMJD2E inh 11.2µM*, HTT aggregate 2.5%[9.22 µM], RGS12 GoLoco inh -27.1%, FBPA coupling cs -5.6 and HTT ATP protect 14.7%[10 µM].
Screening CSc1nc(O)c(C(c2ccc(C)cc2)c2c(O)nc(SC)[nH]c2=O)c(=O)[nH]1 returned VDR inh inconclusive and FBPA coupling cs 6.5.
Screening c1ccc(C2c3[nH]c4ccccc4c3CCN2Cc2cccn2-c2ccccn2)nc1 (centres undefined) returned VDR inh -2.2%, JMJD2E inh inconclusive, HTT aggregate 7.5%[9.22 µM], RGS12 GoLoco inh 10.4%, FBPA coupling cs -12.6 and HTT ATP protect -14.1%[10 µM].
